# Laboratory results: the supplement of paper PMC6522484
# Where a name gives a salt, the structure may show the parent alone. ± gives the standard deviation of the averaged measurements.
# Tests used:
# DLD1 [1] = assay: cell viability (CellTiter-Glo) relative to plate median (fraction of plate median); higher = more viable cells; conditions: 5 µM; treatment time 24 h; reporter: 7TFP
# Procedure, shortened: (§1)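 Luminescence, normalised well by well to the plate median, is tabulated as a mean of independent replicates. There were two replicates, run on colorectal cancer lines stably transduced with lentiviral TCF/Wnt firefly luciferase reporters and dosed with library compounds at a final 5 µM for 24 h. Readouts were firefly luciferase or CellTiterGlo on parallel plates.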
# HCT116 = assay: as above; conditions: 5 µM; treatment time 24 h; reporter: TCF4/Wnt
# Procedure, shortened: as §1
# SW480 [2] = assay: as above; conditions: 5 µM; treatment time 24 h; reporter: 7TFP
# Procedure, shortened: as §1
# DLD1 [3] = assay: TCF/Wnt firefly luciferase reporter signal relative to plate median (fraction of plate median); higher = higher Wnt reporter signal; conditions: 5 µM; treatment time 24 h; reporter: 7TFP
# Procedure, shortened: as §1
# SW480 [4] = assay: as above; conditions: 5 µM; treatment time 24 h; reporter: 7TFP
# Procedure, shortened: as §1
Structure (SMILES),cell viability (DLD1 [1]),cell viability (HCT116),cell viability (SW480 [2]),TCF/Wnt firefly luciferase reporter signal (DLD1 [3]),TCF/Wnt firefly luciferase reporter signal (SW480 [4])
C=CC1=C(C)c2cc3[nH]c(cc4nc(cc5[nH]c(cc1n2)c(C)c5CCC(=O)O)C(CCC(=O)O)=C4C)c(C)c3C=C,1 ± 0.028,0.964 ± 0.12,0.963 ± 0.053,0.967 ± 0.027,0.992 ± 0.0057
C=CC(C)(O)CCC1C(=C)CC(O)C2C(C)(C)CCCC12C (stereo not given),0.995 ± 0.0071,0.865 ± 0.1,0.996 ± 0.0057,0.922 ± 0.15,0.927 ± 0.1
CC(=O)OC1CCC23CC1(C)CCC2C(C)(C)CC3OC(C)=O (stereo not given),0.999 ± 0.044,1.09 ± 0.021,1.02 ± 0.042,1.03 ± 0.014,0.93 ± 0.04
COc1ccc2c(c1)O[C@H]1c3ccc(OC)cc3OC[C@@H]21,0.969 ± 0.044,0.906 ± 0.12,0.979 ± 0.044,0.792 ± 0.025,0.969 ± 0.086
CC1(C)CC[C@]2(C(=O)O)CC[C@]3(C)C(=CCC4[C@@]5(C)CC[C@@H](O)C(C)(C)C5CC[C@]43C)C2C1 (stereo not given in full),0.967 ± 0.032,1.11 ± 0.092,1.08 ± 0.014,0.955 ± 0.093,0.9805 ± 0.005
CC1CCC(C(C)C)C(O)C1 (stereo not given),1.05 ± 0.1,1.04,1.02 ± 0.066,1.09 ± 0.035,1.01 ± 0.09
O=C(O)c1cc(=O)c2c(Cl)cc(Cl)cc2[nH]1,0.944 ± 0.12,0.968 ± 0.059,0.976 ± 0.091,0.835 ± 0.021,0.911 ± 0.052
CC1COc2c(N3CCN(C)CC3)c(F)cc3c(=O)c(C(=O)O)cn1c23 (stereo not given),0.995 ± 0.05,1.04 ± 0.16,0.91 ± 0.0099,0.93 ± 0.075,1.01 ± 0.088
OCCN1CCN(CCCN2c3ccccc3Sc3ccc(C(F)(F)F)cc32)CC1,0.902 ± 0.082,0.973 ± 0.019,1.05 ± 0.09,0.927 ± 0.12,1.04 ± 0.1
COc1cc(C(=O)NCc2ccc(OCCN(C)C)cc2)cc(OC)c1OC,0.99 ± 0.057,1 ± 0.13,0.996 ± 0.077,0.871 ± 0.12,0.851 ± 0.06
CC(C(=O)O)c1cccc(Oc2ccccc2)c1 (stereo not given),0.968 ± 0.088,0.98 ± 0.0057,0.988 ± 0.06,1.04 ± 0.085,1.11 ± 0.042
O=C(O[C@@H]1Cc2c(O)cc(O)cc2O[C@@H]1c1cc(O)c(=O)c2c(O)c(O)cc([C@H]3Oc4cc(O)cc(O)c4C[C@H]3OC(=O)c3cc(O)c(O)c(O)c3)c2c1)c1cc(O)c(O)c(O)c1,0.996 ± 0.035,0.9235 ± 0.0064,1.045 ± 0.0071,0.903 ± 0.041,1.04
C=C[C@@]1(C)CC(=O)[C@@]2(O)[C@](C)(O1)[C@@H](O)[C@@H](O)C1C(C)(C)CC[C@H](O)[C@@]12C (stereo not given in full),0.9975 ± 0.0035,0.96 ± 0.051,1.02 ± 0.014,0.923 ± 0.042,0.976 ± 0.13
COc1ccc(Cl)cc1C(=O)NCCc1ccc(S(=O)(=O)NC(=O)NC2CCCCC2)cc1,1.005 ± 0.0071,0.962 ± 0.082,0.976 ± 0.049,1.12 ± 0.13,1.14 ± 0.05
CCN(CC)CCOC(=O)C(c1ccccc1)c1ccccc1,0.982 ± 0.068,0.972 ± 0.054,0.917 ± 0.036,0.904 ± 0.14,0.929 ± 0.0057
Cc1c(N(C)C)c(=O)n(-c2ccccc2)n1C,0.898 ± 0.025,0.981 ± 0.13,0.991 ± 0.069,1.1 ± 0.028,0.821 ± 0.057
C=C1[C@@H]([C@@]2(C)C=CC(=O)C(C)(C)[C@@H]2CC(=O)OC)CC[C@@]2(C)[C@H](c3ccoc3)OC(=O)[C@H]3O[C@]132,0.94 ± 0.021,1.01 ± 0.039,1.02 ± 0.021,0.978 ± 0.19,0.996 ± 0.048
O=C(CCCN1CCN(c2ccccn2)CC1)c1ccc(F)cc1,1.03 ± 0.028,0.963 ± 0.12,0.994 ± 0.023,0.985 ± 0.064,1.01 ± 0.028
CC(=O)Oc1cc(C)c2c(c1C=O)Oc1c(c(C)c(OC(C)=O)c3c1C(OC(C)=O)OC3=O)OC2=O (stereo not given),1.025 ± 0.0071,0.949 ± 0.039,1.04 ± 0.063,0.875 ± 0.084,1.01 ± 0.099
Cc1ccccc1OCC(O)CO (stereo not given),0.958 ± 0.042,0.983 ± 0.0099,0.999 ± 0.03,1.02 ± 0.15,1.04 ± 0.014
O=C1NS(=O)(=O)c2ccccc21,0.973 ± 0.052,1.1 ± 0.085,1.03 ± 0.044,1.1 ± 0.042,0.96 ± 0.14
"COc1cc(O)c2c(=O)cc(-c3ccc(OC)c(-c4c(O)cc(O)c5c(=O)cc(-c6ccc(O)cc6)oc45)c3)oc2c1 [GINKGETIN, K salt]",0.994 ± 0.079,0.899 ± 0.04,0.9925 ± 0.0092,1.1 ± 0.15,1.16 ± 0.2
CC1(C)S[C@@H]2[C@H](NC(=O)[C@H](N)c3ccc(O)cc3)C(=O)N2[C@H]1C(=O)O,0.928 ± 0.049,1.02 ± 0.067,0.95 ± 0.016,1.11 ± 0.092,1.01
CN1CCc2c(c3ccccc3n2Cc2ccccc2)C1,1.01 ± 0.051,1.01 ± 0.029,1.04 ± 0.035,1.05 ± 0.1,0.961 ± 0.14
C[C@@H]1C[C@H]2[C@@H]3CCC4=CC(=O)C=C[C@]4(C)[C@@]3(F)[C@@H](O)C[C@]2(C)[C@@]1(O)C(=O)CO,1.06 ± 0.071,1.05 ± 0.057,0.977 ± 0.016,1.04 ± 0.082,1.05 ± 0.035
CC1=C(CCC(=O)O)c2cc3nc(cc4[nH]c(cc5[nH]c(cc1n2)c(C)c5C(C)O)c(C)c4C(C)O)C(C)=C3CCC(=O)O (stereo not given),1.01 ± 0.015,0.909 ± 0.11,0.964 ± 0.0099,1.01 ± 0.13,1.02 ± 0.16
O=C1CN(/N=C/c2ccc(-c3ccc([N+](=O)[O-])cc3)o2)C(=O)N1,0.999 ± 0.044,0.9895 ± 0.005,0.97 ± 0.018,1 ± 0.042,1.02 ± 0.014
O=C([O-])[C@H]1/C(=C/CO)O[C@@H]2CC(=O)N21.[Li+],1.045 ± 0.0071,1.04 ± 0.064,1.02 ± 0.049,1.04 ± 0.092,1.125 ± 0.0071
